Measured values reported in the supplement of paper PMC10498489.
About 330 (14%) of roughly 2,300 compounds showed activity.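 How the source made its calls: active = median modified Z-score above 1.96; inactive = 1.96 or below.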 A selection follows.

Each compound was assayed on HepG2 Srxn1-GFP reporter cells (+30 nM CDDO-Me) (assay: Srxn1-GFP intensity median modified Z-score relative to plate median; higher = stronger NRF2 / oxidative stress reporter activation, active = hit call of the paper). Conditions: 10 µM; exposure time: 24h.
In short: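 Per-cell cytoplasmic GFP was measured on confocal images of formaldehyde-fixed, Hoechst-stained HepG2 Srxn1-GFP BAC reporter cells, excluding images with fewer than 100 cells. Before this, the cells (20,000 per well, 96-well plates) were co-exposed for 24 h to compound at 10 μM and an NRF2 activator at 30 nM with ≤0.1% DMSO, in three replicate plates. Each value is the median over replicates of the per-plate modified Z-score of GFP intensity. That score was scaled with 1.4826 × median absolute deviation.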

Srxn1-GFP intensity median modified Z-score, active:
C=C[C@H]1C[N@]2CC[C@H]1C[C@@H]2[C@@H](O)c1ccnc2ccc(OC)cc12 [euspeclibcmpd2428] 1.98
COc1c(C/C=C(\C)CCC(=O)OCCN2CCOCC2)c(O)c2c(O)occ2c1C [euspeclibcmpd688] 5.22
COc1cccc(O)c1O [euspeclibcmpd1624] 10.7
O=C(OC[C@H]1O[C@H](OC(=O)c2cc(O)c(O)c(OC(=O)c3cc(O)c(O)c(O)c3)c2)[C@H](OC(=O)c2cc(O)c(O)c(OC(=O)c3cc(O)c(O)c(O)c3)c2)[C@@H](OC(=O)c2cc(O)c(O)c(OC(=O)c3cc(O)c(O)c(O)c3)c2)[C@@H]1OC(=O)c1cc(O)c(O)c(OC(=O)c2cc(O)c(O)c(O)c2)c1)c1cc(O)c(O)c(OC(=O)c2cc(O)c(O)c(O)c2)c1 [euspeclibcmpd649] 8.09
CON=C(C(=O)NC1C(=O)N2C(C(=O)O)=C(C[N+]3(C)CCCC3)CSC12)c1csc(=N)[nH]1 (centres undefined) [euspeclibcmpd504] 35.8
CCc1oc2ccccc2c1C(=O)c1cc(Br)c(O)c(Br)c1 [euspeclibcmpd888] 2.7
O=C(O)CN(CCN(CC(=O)O)CC(=O)O)CC(=O)O 2.26
CC=C(C1=CC(=O)C(OC)=CC1=O)c1ccc(OC)cc1 [euspeclibcmpd1441] 5.77
O=C1CC(=O)c2ccccc2C1=O [euspeclibcmpd1562] 9.54

Srxn1-GFP intensity median modified Z-score, inactive:
COC(=O)C1OC(=O)C2OC23C1(C)CCC1C2(C)CCC(=O)C(C)(C)C2CC(OC(C)=O)C13C (centres undefined) [euspeclibcmpd1948] -0.0565
COc1cc(OC)c2c(=O)c(O)c(-c3ccc(OC)c(OC)c3)oc2c1 [euspeclibcmpd2117] -0.572
CC[C@H]1OC(=O)C[C@@H](O)[C@H](C)[C@@H](O[C@@H]2O[C@H](C)[C@@H](O[C@H]3C[C@@](C)(O)[C@@H](O)[C@H](C)O3)[C@H](N(C)C)[C@H]2O)[C@@H](CC=O)CC(C)C(=O)/C=C/C(C)=C/C1CO[C@@H]1O[C@H](C)[C@@H](O)[C@@H](OC)[C@H]1OC (some centres undefined) [euspeclibcmpd742] -0.617
O=C(Nc1ccccc1)OCC(CN1CCCCC1)OC(=O)Nc1ccccc1 (centres undefined) [euspeclibcmpd499] -0.575
CC1CC[C@@]2(OC1)O[C@H]1CC3C4CC[C@@H]5C[C@@H](O)CC[C@]5(C)C4CC[C@]3(C)[C@H]1[C@@H]2C (stereo partly drawn) [euspeclibcmpd2070] -0.402
CCCCCCCCCCCCCCCC(=O)OCC(O)c1oc(O)c(O)c1O (centres undefined) [euspeclibcmpd862] -0.777
Cc1cc(=O)cc(O)o1 [euspeclibcmpd1585] 0.226
CC1(C)NC(=O)N(c2ccc([N+](=O)[O-])c(C(F)(F)F)c2)C1=O [euspeclibcmpd654] 0.519
CC(C)=CCc1c2c(c3occ(-c4ccc(O)cc4)c(=O)c3c1O)C=CC(C)(C)O2 [euspeclibcmpd1709] 1.14
C[C@]12CC[C@@H](O)C[C@H]1CCc1ccccc12 [euspeclibcmpd1508] -0.327
CC(=O)N1CCN(c2ccc(OCC3CO[C@](Cn4ccnc4)(c4ccc(Cl)cc4Cl)O3)cc2)CC1 (stereo partly drawn) [euspeclibcmpd169] 0.674
O=c1[nH]cnc2[nH]ncc12 [euspeclibcmpd15] 0.378
C=CC(C)(O)CCC=C(C)CCC=C(C)C (centres undefined) [euspeclibcmpd2017] -0.108
NS(=O)(=O)N1CCN(C(=O)OCC(F)(F)F)CC1 0.381
CC1(C)OC2CC3C4CC(F)=C5CC(=O)CCC5(C)C4C(O)CC3(C)C2(C(=O)CO)O1 (centres undefined) [euspeclibcmpd1953] -0.815
CN(CCOc1ccc(Cc2sc(=O)[nH]c2O)cc1)c1ccccn1 [euspeclibcmpd2243] 0.517
N=c1ccn(C2O[C@H](CO)[C@@H](O)[C@H]2O)c(=O)[nH]1 (some centres undefined) [euspeclibcmpd2152] -0.285
O=C(O)c1ccccc1C(=O)Nc1ccc(S(=O)(=O)N=c2[nH]ccs2)cc1 [euspeclibcmpd427] 0.584
COC(=O)C[C@H]1C(C)(C)[C@@H](OC(C)=O)C2CC3=C4CC(=O)O[C@@H](c5ccoc5)[C@]4(C)CCC3[C@@]1(C)C2=O (some centres undefined) [euspeclibcmpd1559] 0.833
C[C@]12C=CC(=O)CC1=CCC1C2[C@@H](O)C[C@@]2(C)C1CC[C@]2(O)C(=O)COC(=O)CCC(=O)O (stereo partly drawn) [euspeclibcmpd794] 0.608
CC(C)(Oc1ccc(C(=O)c2ccc(Cl)cc2)cc1)C(=O)O [euspeclibcmpd2188] -0.278
CCC(CCC(C)[C@H]1CCC2C3CC=C4C[C@@H](O)CC[C@]4(C)C3CC[C@@]21C)C(C)C (some centres undefined) [euspeclibcmpd1675] -0.236
O=C(O)CN(CCN(CC(=O)O)CC(=O)O)CC(=O)O [euspeclibcmpd2457] -0.0932
CC(C)(S)C(N)C(=O)O (centres undefined) [euspeclibcmpd968] 0.0726
O=C1C[C@@H](c2ccc(O)cc2)Oc2cc(O)cc(O)c21 [euspeclibcmpd1328] 0.815
CC(=O)O[C@]1(C(C)=O)CCC2C3CC(C)=C4CC(=O)CC[C@]4(C)C3CC[C@@]21C (some centres undefined) [euspeclibcmpd178] -0.198
CCCCC(=O)N(Cc1ccc(-c2ccccc2-c2nn[nH]n2)cc1)C(C(=O)O)C(C)C (stereo not drawn) [euspeclibcmpd719] -1.02
Cn1c(=O)c2nc(Br)[nH]c2n(C)c1=O [euspeclibcmpd2124] -0.455
Cc1ccc2c(c1)CC[C@H]1CC(=O)CC[C@]21C [euspeclibcmpd2206] 0.163
CON=C(C(=O)NC1C(=O)N2C(C(=O)OCOC(=O)C(C)(C)C)=C(/C=C\c3scnc3C)CSC12)c1csc(=N)[nH]1 (centres undefined) [euspeclibcmpd753] 0.022
